Among all 410,000 compounds or so, about 18,000 (4.4%) were called active. Inconclusive results (about 7%) are left out. The list comes from a sample in which actives are over-represented; it also holds similar structures and randomly drawn compounds. Unmarked numbers belong to inactive results. Rule as the data show it: active = activity change below about -60%; inconclusive = no clear call, values can overlap the other calls; inactive = above about -39%.
Assay: qHTS Assay for inhibitors of the human cytomegalovirus (HCMV)
Conditions: HFF cells, HCMV-luciferase reporter, 72 h; at 57.5 µM; active compounds read low
Outline: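 Human foreskin fibroblasts infected with luciferase-reporter HCMV at MOI 1 PFU/cell, compounds at two doses. Luciferase measured 72 h post infection; normalized to buffer-only basal and Salinomycin (10uM) controls.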
% is scaled to controls: 0 for no effect and ±100 for the full control effect.

SMILES	activity change, negative = inhibition
COc1ccccc1N(C)S(=O)(=O)c1ccc(C(=O)N2CCC(C(N)=O)CC2)cc1	63.1%
Cc1ccc(NC(=O)CN2c3ccccc3S(=O)(=O)c3ccccc32)cc1F	18.3%
O=C(CC1N=C2c3ccccc3N=C(SCc3cccc(Cl)c3)N2C1=O)NCc1ccc2c(c1)OCO2 (centres undefined)	-15.6%
CCN1C(=O)C(C(=O)NC(C)c2ccccc2)C2CC1(C)Oc1ccccc12 (centres undefined)	-37%
Cc1ccc(C)c(N2CCN(S(=O)(=O)c3ccc4c(c3)C(C(C)C)C(=O)N4)CC2)c1 (centres undefined)	-24.7%
CCOc1ccc2ccccc2c1/C=N/NC(=O)c1c(C)cc(C)[nH]c1=O	-32.4%
Oc1cccc(C2c3[nH]c4ccccc4c3CCN2Cc2cnn(-c3ccccc3)c2)c1 (centres undefined)	19.4%
O=C(O)c1c(CNCc2cccc(F)c2)c2ccccc2n1Cc1ccccc1	8.63%
COc1cc2c(cc1OC)C(=O)NCC(C)(C)O2	-102% (active)
CCNS(=O)(=O)c1cc(-c2nnc(Nc3cccc(C(F)(F)F)c3)c3ccccc23)ccc1C	34.1%
COC(=O)C1CCN(C(=O)c2ccc3oc(Cc4ccc(Cl)cc4)nc3c2)CC1	8.67%
CCOC(=O)c1c(NC(=O)c2cc(CC)on2)sc(C(C)=O)c1C	0.462%
O=C1c2cccc3c([N+](=O)[O-])ccc(c23)C(=O)N1CC1CCCO1 (centres undefined)	-82.1% (active)
Cc1cccc(NS(=O)(=O)c2ccc(C)c(C(=O)NCC(c3ccccc3)N(C)C)c2)c1 (centres undefined)	-101% (active)
CCC(=C/c1sc2ccc3ccccc3c2[n+]1C)/C=C1\Sc2ccc3ccccc3c2N1C	-100% (active)
O=C(NN=Cc1ccco1)C(=O)Nc1ccc(Cl)c([N+](=O)[O-])c1	63.3%
CC1(C(=O)NNC(=S)NCC2CCCO2)CC1(Cl)Cl (centres undefined)	-5.76%
COc1ccc(N2CC(C(=O)NCCN3C(=O)S/C(=C\c4cccnc4)C3=O)CC2=O)c(OC)c1 (centres undefined)	24.9%
O=C(Nc1ccc(CSc2ccccc2)cc1)c1ccc(CN2CCOCC2)cc1	-79.7% (active)
Cc1ccc2nc(-c3ccc(O)cc3)c(Nc3ccc4c(c3)OCO4)n2c1	27.1%
CCCCCCn1nnc2sc(-c3ccccc3)cc2c1=O	15.8%
COc1cc(-c2cc3n(C)c(C)c(CCC(=O)Nc4ccc(F)cc4)c(=O)n3n2)cc(OC)c1OC	-22.9%
Fc1ccc2nc(-c3ccccc3)nc(SCc3nnc(-c4ccccc4)o3)c2c1	1.64%
CCC(=O)c1ccc(OCC(O)CN2CCN(c3cccc(C(F)(F)F)c3)CC2)cc1 (centres undefined)	-2.36%

From PubChem BioAssay AID1259415 (National Center for Advancing Translational Sciences (NCATS), 2018)
